PubChem BioAssay (NCATS)
Several values for one entry are separate records, joined by “and”; a condition that tells them apart may be missing. Equal values may be shown once. Records with an inconclusive call do not appear. Values without a mark were called inactive. Activity calls are given as the source filed them. Calls come from the whole dose curve; as a rule, active = well fitted cell-killing curve with a large enough effect; inconclusive = small, poorly fitted or top-dose-only effect; inactive = flat fitted curve, though single readings scatter.

Assay: Cellular viability qHTS for adrenocortical cancer (ACC) cell line SW-13 (AID 1963989); note: nearly all actives have a fitted effect of over 65% in size;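 for activity (max response): cells grown in serum-free medium with ITS supplement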
Conditions: SW-13 ACC cells viability, CellTiter-Glo, 48 h; activity (max response): hits give low values
Description: PI: Naris Nilubol, MD Surgical Oncology Program, National Cancer Institute (NCI) National Institute of Health (NIH), Bethesda, Maryland Adrenocortical cancer (ACC) is a rare malignancy with poor survival outcomes and few treatment options. Currently, mitotane is the only FDA-approved therapy for ACC. Although adjuvant radiation therapy is rarely utilized, it has the potential to improve survival in select cases. Through a quantitative high-throughput drug screen (qHTS), we identified auranofin (AF), a thioredoxin reductase (TXNRD) inhibitor, as a promising candidate drug. This study aims to evaluate whether AF can enhance the efficacy of radiation therapy in the treatment of ACC. Two human ACC cell lines, SW-13 and NCI-H295R, were screened using the National Center for Advancing Translational Sciences (NCATS) Pharmaceutical Collection (NPC) and the Mechanism Interrogation PlatE (MIPE) library (~4,991 compounds). CellTiter-Glo (Cat # G7570, Promega, Madison, WI) was utilized to measure cell viability. Described herein are the results of the corresponding viability assay.
PROTOCOL TABLE (as described by Inglese J, Shamu CE and Guy RK. 2007) SEQUENCE No. (e.g., 1, 2, 3, etc.); […] (e.g., Cells, Incubation, Reagent, etc.); VALUE; DESCRIPTION. 1; Cells; 5 uL; white, solid-bottom, 1536-well tissue-culture treated plates. 2; Time; overnight culture at 37C with 5% CO2. 3; Compounds and control; 23 nL; Kalypsis pin tool (Wako USA) equipped with a 1536-well pin head to transfer to the assay plates. 4; Time; 48 hours; 37C with 5% CO2. 5; Reagent; 4 uL; CellTiter-Glo luminescent substrate mix. 6; Time; 20 min at room temperature. 7; Detection; Luminescence; ViewLux plate reader NOTES (numbers refer to Sequence numbers above) 1. SW13 cells were harvested from a T175 flask and resuspended in ITS-supplemented DMEM serum-free medium at a concentration of 300 000 cells/mL. Then 5 uL of resuspended cells were dispensed into each well of white, solid-bottom, 1536-well tissue-culture-treated plates using a multidrop combi dispenser. The plates were covered with stainless steel gasket lids. 2-3. The plates were cultured overnight at 37C with 5% CO2. Twenty-three nL of compounds (eight selected concentrations from the NPC / MIPE) or positive control (10 mM stock of bortezomib) in DMSO was transferred to each well of the assay plate using a pin tool (Kalypsys, San Diego, CA, USA). The final concentration of the compounds in the 5 uL assay volume ranged from 0.5 nM to 46 uM. 4-6. After 48 hours of incubation at 37C and 5% CO2, 4 uL of CellTilter-Glo luminescent substrate mix (Promega, Madison, WI, USA) was added to each well. Then the plates were incubated for 20 minutes at room temperature. 7. After incubation, luminescence was measured using a ViewLux plate reader (PerkinElmer, Waltham, MA, USA) with a clear filter was used to measure the number of metabolically competent cells. To determine compound activity in the qHTS assay, the titration-response data for each sample was plotted and modeled by a four-parameter logistic fit yielding IC50 and efficacy (maximal response) values. […] REFERENCES: Inglese J, Shamu CE and Guy RK, Reporting data from high throughput screening of small molecule libraries, Nature Chemical Biology, 2007, 3(8): 438-441. doi.org/10.1038/nchembio0807-438.
% is set by controls: 0 for no effect and ±100 for the full control effect.

SMILES | activity (max response) | Potency
CC(C)(C)c1ccc(C(=O)CCCCl)cc1 | 6.38% | 
C=CCCCCCCCCC(=O)O | 9.7% | 
CN[C@H](CC(C)C)C(=O)N[C@H]1C(=O)N[C@@H](CC(N)=O)C(=O)N[C@H]2C(=O)N[C@H]3C(=O)N[C@H](C(=O)N[C@H](C(=O)O)c4cc(O)cc(O)c4-c4cc3ccc4O)[C@H](O)c3ccc(c(Cl)c3)Oc3cc2cc(c3O[C@@H]2O[C@H](CO)[C@@H](O)[C@H](O)[C@H]2O[C@H]2C[C@](C)(N)[C@H](O)[C@H](C)O2)Oc2ccc(cc2Cl)[C@H]1O | -12.5% | 
CCc1cc(C(N)=S)ccn1 | 3.73% and -4.72% | 
CC1CCC(n2c3cnccc3c3cnc(Nc4ccc5c(n4)CCN(C(=O)CO)C5)nc32)CC1 (stereo not given) | -7.81% | 
C[C@@H](O)[C@H]1C(=O)N2C(C(=O)O)=C(SCCN=CN)C[C@H]12 | -5.98% | 
CN1CCN(c2ccc3nc(-c4c(N)c5c(F)cccc5[nH]c4=O)[nH]c3c2)CC1 |  | 15.8 µM (active)
Cc1nnc(NS(=O)(=O)c2ccc(N)cc2)s1 | -2.08% and -2.89% | 
COc1ccc(-c2cc(=O)c3c(O)cc(O[C@@H]4O[C@H](CO[C@@H]5O[C@@H](C)[C@H](O)[C@@H](O)[C@H]5O)[C@@H](O)[C@H](O)[C@H]4O)cc3o2)cc1O | -2.14% and 4.75% | 
CC(C)(C)CC(C)(C)c1ccc(OCCOCC[N+](C)(C)Cc2ccccc2)cc1 |  | 5.17 µM (active)
Nc1ncnc2c1ncn2[C@@H]1O[C@H](CO)[C@@H](O)[C@H]1O | -13.6% | 
Cc1ccc([N+](=O)[O-])cc1S(=O)(=O)N(C)/N=C/c1cnc2ccc(Br)cn12 |  | 0.282 µM (active)
CO[C@@]1(NC(=O)Cc2cccs2)C(=O)N2C(C(=O)O)=C(COC(N)=O)CS[C@@H]21 | 12.4% | 
CCc1cc2cc(OC)c(OC)cc2c(Cc2ccccc2)n1 | -5.12% | 
CCCCC(CC)COC(=O)/C=C/c1ccc(OC)cc1 (stereo not given) | 1.77% | 
CC(C)CNc1ccnc(NCc2csc(-c3ccccc3)n2)n1 |  | 11.2 µM (active)
Oc1ccc(C(O)CNCCCCCCNCC(O)c2ccc(O)c(O)c2)cc1O (stereo not given) | -8.39% | 
CC[N+](C)(C)c1cccc(O)c1 | 8.29% | 
CC(Oc1c(Cl)cccc1Cl)C1=NCCN1 (stereo not given) | 12.6% | 
O=C(NCCCN1CCOCC1)c1ccc(Cl)cc1 | 5.56% | 

SMILES | activity (max response) | Potency
COc1cc2c(cc1O)CCN[C@]21CS[C@@H]2c3c(OC(C)=O)c(C)c4c(c3[C@H](COC1=O)N1[C@@H]2[C@H]2c3c(cc(C)c(OC)c3O)C[C@@H]([C@@H]1O)N2C)OCO4 |  | 0.0038 µM (active)
Cc1cc(O)c2c(c1)C(=O)c1cc(O)cc(O)c1C2=O | -8.42% | 
CCCCCCCCCCCCOS(=O)(=O)O | 4.63% | 
C=C1c2cccc(O)c2C(O)=C2C(=O)[C@]3(O)C(O)=C(C(N)=O)C(=O)[C@@H](N(C)C)[C@@H]3[C@@H](O)[C@H]12 | 3.29% | 
CCCCCCCCCCCCCC(=O)OC(C)C | 6.54% | 
C[C@]12C=CC(=O)C=C1CC[C@@H]1[C@@H]2[C@@H](O)C[C@@]2(C)[C@H]1CC[C@]2(O)C(=O)CO | -7.97% and -0.878% | 
c1ccc2sc(SN3CCOCC3)nc2c1 | 3.28% | 
C=CC(=O)Nc1cc2c(Nc3ccc(F)c(Cl)c3)ncnc2cc1OCCCN1CCOCC1 |  | 3.55 µM (active)
CCCCCCCC(=O)[O-].CCCCCCCC(=O)[O-].[Zn+2] | 2.96% | 
N=C1CCCN1Cc1[nH]c(=O)[nH]c(=O)c1Cl | -17.6% | 
Nc1nc(=S)c2[nH]cnc2[nH]1 |  | 3.26 µM (active) and 2.82 µM (active)
C[C@H](N)[C@H](O)c1cccc(O)c1 | 0.409% | 
CC[C@H](c1ccc(O)cc1)[C@@H](CC)c1ccc(O)cc1 |  | 5.17 µM (active)
C[C@@H](Oc1cc(-c2cnn(C3CCNCC3)c2)cnc1N)c1c(Cl)ccc(F)c1Cl |  | 3.55 µM (active)
Cc1nc(Nc2n[nH]c3c2CN(C(=O)N[C@H](CN(C)C)c2ccccc2)C3(C)C)c2sccc2n1 |  | 3.16 µM (active)
CCC(=O)O[C@]1(C(=O)CCl)[C@@H](C)C[C@H]2[C@@H]3CCC4=CC(=O)C=C[C@]4(C)[C@@]3(F)[C@@H](O)C[C@@]21C | -11.2% and -16.8% | 
COc1ccc2[nH]c(C(=O)N3CCC(CC(C)(C)O)CC3)cc2c1 | -4.14% | 
CCC(C)(Oc1ccc(C2(c3ccc(OC(C)(CC)C(=O)O)cc3)CCCCC2)cc1)C(=O)O (stereo not given) | -4.64% and -4.83% | 
Cc1cccc(C)c1OCC(C)N (stereo not given) | 2.1% | 
O=C(O)[C@@H]1CSCN1 | -7.21% | 
